# LASV entry inh: inhibitors of Lassa virus binding or cell entry. Lassa virus pseudotype entry inhibition, cell reporter. Potency, µM (top dose mostly 37.9 µM), hits mostly inhibitors. actives 1.2% (n = 300,000); calls by dose curve; tested in HEK293 cells; also: nearly all actives have a fitted effect of over 50% in size
# HCV inhibitor: blocks hepatitis C virus. actives 3.4% (n = 340,000). Huh7.5.1 HCVcc-Cre infection, luciferase reporter, 44 h. Potency, µM (highest dose often 41.8 µM), hits mostly inhibitors; active = well fitted inhibition curve with a large enough effect; inconclusive = small, poorly fitted or top-dose-only effect, or another doubt; inactive = no such curve, though single readings can be large or run the other way
#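 Reporter virus HCVcc-Cre (~0.5 moi) infects cells exposed to compound; seeding density 1,000 cells/well with 4 h settling beforehand. Luminescence, 15 sec read, taken 44 h post-infection following a 15 min RT substrate incubation.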
# HCMV antiviral: blocks human cytomegalovirus replication | HFF cells, HCMV-luciferase reporter, 72 h; active compounds read low | activity change, negative = inhibition, % at 57.5 µM | actives 4.5% (n = 410,000) | AID 1259415; in the data active = activity change below about -60%; inconclusive = no clear call, values can overlap the other calls; inactive = above about -39%
#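 Inhibition of viral replication was scored as loss of reporter luminescence in HFFs infected with HCMV-luciferase (MOI 1 PFU/cell) for 72 h; compounds tested at 2 doses, normalized to buffer and Salinomycin controls.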
# FMDV antiviral: antivirals against foot and mouth disease virus. FMDV antiviral cell-based qHTS. Potency, µM (doses to about 57.9 µM), actives largely listed as inhibitors. actives 1.2% (n = 410,000); calls by dose curve; tested in HEK293T cells; also: read-out not given here; nearly all actives have a fitted effect of over 45% in size
# MARV entry inh: blocks Marburg virus binding to or entry into cells; actives 1.8% (n = 300,000); Potency, µM (titrated, usually from 37.8 µM), most hits filed as inhibitors; Marburg virus pseudotyped entry inhibition, cell reporter; calls by dose curve; tested in HEK293 cells
# A number is an active result; – = inactive; ? = inconclusive; · = not tested or not shown. The list is not random: actives were taken first. Their share in the collection is about 7.9%.
SMILES,LASV entry inh,HCV inhibitor,HCMV antiviral,FMDV antiviral,MARV entry inh
COc1ccc(CN2CCN(C(=O)Cn3ncn4cccc4c3=O)CC2)c(OC)c1OC,·,?,-63.9,?,·
COC(=O)C(Nc1ccccc1Cl)(c1cc(C)c(O)c(C)c1)C(F)(F)F (stereo not given),?,14.1µM,-77.6,–,?
CC(=O)c1cn(CC(=O)Nc2c(C)cccc2C)c2ccccc12,–,5.6µM,-75,?,?
CS(=O)(=O)Nc1cccc(C2=NN(C(=O)c3cccc([N+](=O)[O-])c3)C(c3cccs3)C2)c1 (stereo not given),·,?,–,–,·
O=C(NCC1CCCO1)c1ccccc1NS(=O)(=O)c1ccc(Br)s1 (stereo not given),–,–,–,?,–
CN(C)c1ccc(/C=C/c2ccc3ccccc3n2)cc1,·,?,·,6.31µM,·
COc1ccc(/C=C(\C#N)c2nc3ccc(C)cc3[nH]2)cc1Oc1ccc(C(F)(F)F)cc1[N+](=O)[O-],–,?,-67.9,–,–
Cc1cc2nc(C3CCN(Cc4nnnn4Cc4cccs4)CC3)[nH]c2cc1C,?,11.2µM,–,–,?
Fc1ccc(Nc2nc(N/N=C/c3ccco3)nc(N3CCCCC3)n2)cc1,·,11.2µM,?,–,·
O=C(NCCS(=O)(=O)N1CCN(C(=O)c2ccco2)CC1)c1ccccc1,·,·,-79,–,·
Cc1c(NC(=O)c2cc3ccccc3o2)cccc1-n1cnnn1,·,·,–,–,·
Cc1cccc(N2CCN(C(=O)c3cccc(-n4c(C)nc5cccnc54)c3)CC2C)c1 (stereo not given),?,·,?,18µM,·
COCCn1c(-c2ccc(SC)cc2)nc2c1c(=O)[nH]c(=O)n2CC(C)C,?,–,–,–,–
CCCCN(CCCC)C1=C(C(=O)c2ccccc2)N(CC)S(=O)(=O)c2ccccc21,–,·,–,–,–
COc1cccc(S(=O)(=O)N(C)C[C@@H]2OCc3cnnn3CCCC(=O)N([C@@H](C)CO)C[C@@H]2C)c1,·,·,–,–,·
Cc1cc(C)n(CCC(=O)N/N=C/c2ccccc2O)n1,?,?,–,–,–
O=S(=O)(NCC1CCCO1)c1ccc(Cl)c2ccccc12 (stereo not given),·,·,-84,–,·
Cc1c(C(=O)Nc2cc(F)cc(F)c2)cnn1-c1ccccc1,·,11.2µM,–,–,·
Clc1cccc(OCCN2CCN(CCOc3cccc(Cl)c3)CC2)c1,?,?,-96,?,?
CCc1ccc(NC(=O)c2cnn(-c3ccccc3)c2C2CCNCC2)cc1,–,–,?,–,–
O=C(OC1CCN(CCCl)CC1)C(c1ccccc1)c1ccccc1,·,31.6µM,?,15.8µM,10µM
CCCCN(CCCNC(=O)c1ccc2c(c1)NC(=O)CN2C)c1ccccc1,·,·,-98,22µM,·
CC(C)COc1ccc(C(=O)NCC2(N3CCN(C)CC3)CCCCC2)cc1,–,·,–,–,–
O=C(NCCc1ccccc1)c1ccccc1Cl,?,–,–,–,11µM
CCOC(=O)c1cn(Cc2ccccc2)c(C(=O)OC(C)(C)C)c1O,·,?,–,–,·
SMILES,LASV entry inh,HCV inhibitor,HCMV antiviral,FMDV antiviral,MARV entry inh
S=c1[nH]nc(C2CCCCC2)n1/N=C/c1ccncc1,–,–,-88,–,–
COc1ccc(-c2noc(N3CCC(C(=O)Nc4cccc(OC)c4)CC3)n2)cc1,·,22.4µM,–,–,·
COC(=O)c1cc(C(=O)OC)cc(N2C(=O)CC(NNC(=O)c3ccc(C)cc3)C2=O)c1 (stereo not given),0.794µM,–,–,–,?
COc1ccc(Nc2cc(C)nc(-n3nc(C)cc3C)n2)cc1Cl,?,·,-98.2,–,·
C=C(C)C1CC=C(CN2CCN(Cc3ccccc3)CC2)CC1 (stereo not given),·,–,–,–,·
CCc1ccc2c(c1)-c1ccccc1S(=O)(=O)N2CC(=O)N1CCC(C)CC1,–,·,–,–,–
O=C1C=C(c2ccccc2)CC(c2cccs2)C1n1cnc([N+](=O)[O-])c1 (stereo not given),–,–,–,–,–
COc1ccc(CCNC(=O)c2ccc3c(c2)ncn3-c2ccc(C(C)C)cc2)cc1OC,?,·,–,–,·
Cc1cccc(NC(c2ccccc2C)c2ccc3ccc(C)nc3c2O)n1 (stereo not given),?,·,–,?,?
CC[C@]12c3[nH]c4ccc(Cl)cc4c3CCN1C(=O)[C@@H](CC(=O)NCC13CC4CC(CC(C4)C1)C3)C[C@@H]2C(=O)N1CCN(C(=O)C2CC2)CC1,·,?,–,?,·
S=C(NCCNC(=S)Nc1ccccc1Cl)Nc1ccccc1Cl,?,?,?,–,?
CC(C)c1ccc(NC(=O)Nc2nc(C(N)COCc3ccccc3)cs2)cc1 (stereo not given),·,·,-95.0,–,·
O=C(CCS(=O)(=O)c1ccc(Cl)cc1)Nc1ccccc1Br,–,–,-98,–,–
O=C(CN1C(=O)NC2(CCCC2)C1=O)N1CCN(S(=O)(=O)c2ccccc2)CC1,–,–,–,–,?
COc1ccccc1NC(=O)COC(=O)Cc1c[nH]c2ccccc12,11.2µM,?,–,–,–
CCN1C(=O)N[C@@H](c2ccccc2)[C@H](C(=O)OC)[C@H]1C,·,–,–,–,–
Cc1cc2c(c(=O)n1Cc1ccccc1)[C@H]1O[C@](CCCCN3C(=O)c4ccccc4C3=O)(Cc3c1ccc1ccccc31)O2,·,·,·,·,–
Cc1cc(C)nc(N/N=C/c2c[nH]c3ccccc23)n1,–,–,–,–,–
CCOC(=O)C(=CNc1ccc(-c2ccco2)c(Cl)c1)C(=O)OCC,·,?,?,–,·
O=C(OCCOc1ccccc1)c1cc(S(=O)(=O)N2CCOCC2)ccc1Cl,·,–,–,–,·
Cn1c(Oc2ccc(F)cc2)nc2c1c(=O)n(Cc1ccccc1Cl)c(=O)n2C,?,·,–,17.8µM,?
CC(C)N1CCc2c(sc(NC(=O)C3CCCCC3)c2C(N)=O)C1,·,?,-79,?,·
COc1cccc(/C=N/n2c(SC)nnc2-c2ccccc2)c1OC,11µM,–,–,?,?
NC(=O)C1CCN(CCC(=O)Nc2ccc3c(c2)CCC3)CC1,–,–,–,–,–
Cc1ccc(C(C(=O)NCc2ccccc2)N(Cc2cccs2)C(=O)c2ccc3c(c2)OCCO3)cc1 (stereo not given),6.5µM,?,-69,–,6.5µM
SMILES,LASV entry inh,HCV inhibitor,HCMV antiviral,FMDV antiviral,MARV entry inh
c1ccc(CCn2nnnc2C(c2cccnc2)N2CCN(c3nc4ccccc4s3)CC2)cc1 (stereo not given),?,25µM,?,·,?
C=CCN(c1ccc(C(=O)Nc2ccc(C)c(C)c2)cc1)S(C)(=O)=O,–,?,-69,?,?
COc1cc(NC(=S)NCCCO)c(OC)cc1Cl,·,–,–,–,·
C=CCN(c1ccc(C(=O)Nc2ccc(C)cc2)cc1)S(C)(=O)=O,?,–,–,–,–
O=C(Cn1ccccc1=S)c1ccc(Cl)c(Cl)c1,–,–,?,–,–
COc1ccc2c(c1)-c1nc(-n3ncc(C(=O)N(C)C(C)c4ccon4)c3C3CC3)ncc1CC2 (stereo not given),·,·,·,–,·
COc1ccc(S(=O)(=O)NCc2ccccn2)cc1NC(=O)c1ccc(Cl)cc1,?,?,–,–,?
COc1ccc(NC(=O)COc2ccc(/C=C/c3cc[n+](C)cc3)cc2OC)cc1,–,–,–,–,–
O=C(CN1CCN(Cc2ccc(F)cc2)CC1)NCCc1ccccc1,?,–,-81,–,–
CCOC(=O)c1c(NC(=O)C2CCCCC2)sc2c1CCN(C(C)C)C2,·,7.9µM,–,–,·
